Hits are enriched below; roughly 16% of the tested compounds scored in any of these assays.
TDP1 block – qHTS Assay for Inhibitors of Tyrosyl-DNA Phosphodiesterase (TDP1); Tyrosyl-DNA phosphodiesterase 1 (Homo sapiens), Q9NUW8; recombinant TDP1, AlphaScreen DNA substrate cleavage; Potency, µM (titrated, usually from 130 µM), usual class: inhibitors; 0.28% of 350,000 active; AID 485290, 2010; note: nearly all actives have a fitted effect of over 40% in size
Target sequence (Q9NUW8 whole entry, looked up): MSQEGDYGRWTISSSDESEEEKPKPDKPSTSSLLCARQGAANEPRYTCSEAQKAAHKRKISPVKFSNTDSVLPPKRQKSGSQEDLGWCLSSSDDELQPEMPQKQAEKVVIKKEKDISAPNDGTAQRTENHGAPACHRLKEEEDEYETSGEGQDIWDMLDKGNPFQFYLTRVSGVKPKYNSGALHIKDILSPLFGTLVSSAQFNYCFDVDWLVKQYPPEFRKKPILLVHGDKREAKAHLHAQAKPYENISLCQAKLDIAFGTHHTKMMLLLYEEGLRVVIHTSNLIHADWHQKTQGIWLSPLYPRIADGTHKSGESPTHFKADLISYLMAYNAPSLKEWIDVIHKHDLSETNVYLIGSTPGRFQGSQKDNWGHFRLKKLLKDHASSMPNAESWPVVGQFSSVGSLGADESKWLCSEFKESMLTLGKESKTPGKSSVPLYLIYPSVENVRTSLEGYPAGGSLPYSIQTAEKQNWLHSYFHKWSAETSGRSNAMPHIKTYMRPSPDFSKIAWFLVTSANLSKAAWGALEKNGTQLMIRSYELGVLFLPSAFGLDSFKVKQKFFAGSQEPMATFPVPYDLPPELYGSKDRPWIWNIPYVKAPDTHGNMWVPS
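Steps: enzyme plus compound, 15 min RT; add biotin/phosphotyrosine-FITC oligonucleotide (15 nM final), react 5 min; add donor/acceptor beads (10 ug/ml final), 10 min; read AlphaScreen. Tdp1 at 1 nM final.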
TDP1 cell CPT – qHTS for Inhibitors of human tyrosyl-DNA phosphodiesterase 1 (TDP1): qHTS in cells in presence of CPT; 12% of 420,000 active; chicken DT40 Tdp1-/-;hTDP1 cells + 20 nM CPT, ATP luminescence, 48 h; Potency, µM (doses to about 46.2 µM), usual class: inhibitors; AID 686979, 2013; note: nearly all actives have a fitted effect of over 55% in size
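Chicken DT40 Tdp1-/- cells stably complemented with human TDP1 were seeded at 400 cells/well in medium containing 20 nM camptothecin, exposed to pin-transferred compounds, and grown at 37 °C for at least 48 hr. Viability was read as ATP luminescence.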
uPA surface inh – qHTS for Inhibitors of Cell Surface uPA Generation | cell surface uPA generation assay, qHTS | Potency, µM (titrated, usually from 38.3 µM), actives largely listed as inhibitors | 0.31% of 330,000 active | AID 540303, 2011; active = well fitted inhibition curve with a large enough effect; inconclusive = small, poorly fitted or top-dose-only effect; inactive = no such curve, though single readings can be large or run the other way; tested in mouse RAW 264.7 cells; note: nearly all actives have a fitted effect of over 55% in size
DT40 TDP1 no CPT – qHTS for Inhibitors of human tyrosyl-DNA phosphodiesterase 1 (TDP1): qHTS in cells in absence of CPT | DT40 Tdp1-/- hTDP1 cells, no CPT, ATP luminescence, 48 h | Potency, µM (series often up to 46.2 µM), usual class: inhibitors | 15% of 420,000 active | AID 686978, 2013; note: nearly all actives have a fitted effect of over 55% in size
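Camptothecin absent (DMSO only). Human TDP1-complemented DT40 knockout cells, 400 cells/well, 37 °C for minimum 48 hr; ATP measured via CellTiter-Glo, 30 min dark incubation, luminescence.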
miR-21 act – qHTS Assay for Modulators of miRNAs and/orActivators of miR-21; 340,000 tested, under 10 active; HeLa miR-21 FLuc reporter, luciferase, 48 h; Potency, µM (top dose mostly 38.3 µM), most hits filed as activators;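 note: miR-21 action dims this reporter so a rising signal means less miR-21 action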
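Compounds were titrated across several concentrations (up to approximately 40 uM) and incubated 48 hours with HeLa miR-21-FLuc reporter cells (miR-21 target sequence downstream of FLuc, endogenous miR-21). Readout was firefly luciferase luminescence after lytic detection reagent.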
Hits are given with their value; – = inactive; ? = inconclusive; · = no result shown. Unless noted, calls come from the whole dose curve; as a rule, active = well fitted curve in the direction sought with a large enough effect; inconclusive = small, poorly fitted or top-dose-only effect, or another doubt; inactive = no such curve, though single readings can be large; an effect the other way counts as inactive or inconclusive.

SMILES | TDP1 block | TDP1 cell CPT | uPA surface inh | DT40 TDP1 no CPT | miR-21 act
CN1c2ccccc2C(C)(C)C12C=Cc1cc(O)ccc1O2 (stereo not drawn) | – | 13µM | – | 16µM | –
O=C(CNc1cc(S(=O)(=O)N2CCCC2)ccc1OCC(F)(F)F)Nc1cc(Cl)cc(Cl)c1 | – | · | · | · | –
O=C(NCC1CCCCC1)C1(CC2CC(c3ccc(Cl)cc3)=NO2)CCNCC1 (stereo not drawn) | · | 23.1µM | ? | 18.4µM | –
CCOc1cc(N2CCOCC2)c(OCC)cc1NC(=O)c1ccccc1C | – | – | – | ? | –
COc1cccc(C(c2nnnn2Cc2ccco2)N2CCN(Cc3ccccc3)CC2)c1OC (stereo not drawn) | – | ? | – | – | –
Cc1ccc(C2c3c(-c4ccccc4O)n[nH]c3C(=O)N2CCc2ccccc2)cc1 (stereo not drawn) | – | ? | · | – | ?
CCOC(=O)c1[nH]c(C)c(C(=O)NCc2ccc(Cl)cc2)c1C | – | ? | – | – | –
COc1cc(C(=O)Nc2ccncc2)c([N+](=O)[O-])cc1OC | – | – | – | – | –
Cc1ccc(Nc2nc(N)c([N+](=O)[O-])c(NCc3ccco3)n2)cc1C | – | 26µM | – | ? | –
COc1ccc(C(=O)Nc2nc(CC(=O)NCCc3cccc(OC)c3)cs2)cc1 | – | ? | – | 14.6µM | ·
CCOC(=O)c1sc(=S)n(C)c1NC(=O)c1ccccc1 | – | ? | – | 20.6µM | –
O=C(NC1CC2CCCC(C1)N2Cc1cccs1)N1CCOCC1 (stereo not drawn) | – | – | – | – | –
CCC(=O)Oc1ccc(C(=O)Nc2ccc3c(c2)C(=O)N(C2CCCCC2)C3=O)cc1 | – | 21µM | – | 15µM | –
COc1ccc(C(=O)N[C@H](C(=O)OCCCOC(=O)[C@@H](NC(=O)c2ccc(OC)cc2)C(C)C)C(C)C)cc1 | · | 23µM | – | ? | ·
O=S(=O)(NCC1CCCO1)c1ccc(-c2ccc(Cl)cc2)cc1 (stereo not drawn) | – | 11.6µM | – | 13µM | –
C=CCn1c(NCc2ccc(N(C)C)cc2)nc2ccccc21 | – | – | – | – | –
CCCCC1S/C(=N/N=C/c2ccco2)NC1=O (stereo not drawn) | – | 16µM | – | ? | –
Cc1ccc(CNC(=O)CN(C)C2=NS(=O)(=O)c3ccccc32)cc1 | – | 13µM | – | 9.2µM | ·
CCOC(=O)c1ccc(NC(=O)c2c(NCc3cccc(OC)c3OC)sc3c2CCC3)cc1 | – | 15µM | · | 21µM | –
CC1(Oc2ccc(-n3ccnc3)cc2)CCN(Cc2cccn2-c2nccs2)C1 (stereo not drawn) | · | 29.1µM | · | 18.4µM | ·
Cc1cc2nnc(SCC(=O)NCC(c3ccccc3)N(C)C)n2c2ccccc12 (stereo not drawn) | – | – | – | – | –
COc1ccc(-n2ncc(C(=O)NCc3ccco3)c2C2CCN(C(=O)OC(C)(C)C)CC2)cc1 | – | ? | · | ? | –
NS(=O)(=O)c1ccc(NC(=S)NC(=O)c2cccs2)cc1 | – | – | – | – | –
COc1ccc(-c2nnn(CC(=O)N(CC(=O)NCCC(C)C)c3ccccc3)n2)cc1OC | – | – | – | ? | –
COC(=O)C1ON2OC(C(=O)OC)C(C(=O)OC)C2C1CC(C)=O (stereo not drawn) | – | – | – | – | –
SMILES | TDP1 block | TDP1 cell CPT | uPA surface inh | DT40 TDP1 no CPT | miR-21 act
CC1=NN(C(=O)c2ccc(Cn3cc([N+](=O)[O-])cn3)cc2)C(O)(C(F)(F)F)C1 (stereo not drawn) | – | 1.8µM | – | 3.7µM | –
CCn1ccc2c(OCC(=O)Nc3ccc(C)c(Cl)c3)cccc2c1=O | – | 25.9µM | · | 16.4µM | –
CCOC(=O)C1=C(C)N=c2s/c(=C/c3ccc(OCC(=O)O)cc3)c(=O)n2C1c1ccc(SC)cc1 (stereo not drawn) | · | · | · | · | –
CCc1ccc(N(C)S(=O)(=O)c2ccc3[nH]cc(C(=O)NCC4CCCO4)c(=O)c3c2)cc1 (stereo not drawn) | – | ? | · | 15µM | –
COc1cnn(Cc2ccccc2)c(=O)c1SCc1ccccc1 | – | ? | – | ? | –
COc1ccccc1N1CCN(/N=C\c2sccc2C)CC1 | – | – | – | – | –
O=C(/C=C/c1cccnc1)c1ccccc1O | · | ? | – | ? | –
O=C(c1ccco1)N1CCN=C1SCc1ccccc1F | – | – | – | – | –
CCOC(=O)/C(=N\Nc1cc(Cl)ccc1Cl)N1CCN(CC)CC1 | – | 20.6µM | – | ? | –
CN(C)CCNC(=O)c1cccc(-c2cnc3c(NC=O)cc(-c4ccc(F)cc4)cn23)c1 | · | 4.61µM | · | 5.17µM | ·
Oc1ccc(Br)cc1C=Nc1ccc(Cl)cc1 | – | – | – | – | –
O=C(Nc1ccc(CN2CCOCC2)cc1)c1ccc(-c2cccc([N+](=O)[O-])c2)o1 | – | 21µM | ? | 16µM | –
COc1cc2ccccc2cc1C(=O)OCC(=O)NC1CCS(=O)(=O)C1 (stereo not drawn) | – | – | – | – | –
CCOC(=O)c1c(C)oc2ccc(N(C(=O)c3ccncc3)S(=O)(=O)c3ccc(F)cc3)cc12 | · | · | · | · | –
Cc1ccc(CNC(=O)c2oc3ccc(S(=O)(=O)N4CCC(C)CC4)cc3c2C)cc1 | – | ? | · | 16µM | ?
CCOc1ccccc1CNC(=O)c1ccc(Cn2c(SCc3ccccc3)nc3cccnc32)cc1 | – | ? | · | ? | –
CCCC(=O)NC(c1ccc(Cl)cc1)c1ccc2cccnc2c1O (stereo not drawn) | · | 4.1µM | – | 4.1µM | –
COc1cc2c(cc1OC)C(COc1ccc3c(C)cc(=O)oc3c1)N(C(=O)c1cc(Cl)ccc1OC)CC2 (stereo not drawn) | – | ? | · | ? | –
C/C(=N/NC(=O)c1cccs1)c1ccc(NC(=O)COc2ccc(Cl)cc2Cl)cc1 | – | 15µM | – | ? | –
CCOc1ccc(OCC)c(NC(=O)C2CCCN(c3nc(C)cc(C)n3)C2)c1 (stereo not drawn) | – | 23µM | · | 21µM | –
Cc1ccc(C)c(S(=O)(=O)n2nc(C)c(S(=O)(=O)N3CCCCCC3)c2C)c1 | – | – | · | – | –
OC(c1ccccc1)c1ncc(-c2cccc(F)c2)[nH]1 (stereo not drawn) | · | – | · | – | ·
CCOc1ccc(Nc2ccnc3cc(Cl)ccc23)cc1 | · | ? | – | ? | –
